Reference: PubChem BioAssay AID1159580 (chemical genetic matrix, 2015)
“And” between values parts separate entries of the source, which are not always exact repeats. Equal values may be shown once. The campaign covered roughly 5,500 compounds. About 2,000 (36%) were called active. About 18% were inconclusive and are not listed. Cut-off read from the data, not from the text of the source: active = normalized growth mostly below about 0.91 (no sharp cut-off); inconclusive = no clear call, values can overlap the other calls; inactive = mostly above about 0.92. This is one part of the list.

Experiment: chemical genetic growth profiling, strain panel (AID 1159580);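 note: tested at 20 µM; growth read once vehicle control cultures reached saturation at 30 °C; 1 = growth at the plate median or of vehicle wells; lower values mean less growth of the strain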
Settings: S. cerevisiae deletion strains, growth OD

Measured: normalized growth

S=P(N1CC1)(N1CC1)N1CC1
inactive: locus YAL013W, strain DEP1, active compounds read low 1.01 | locus YAL021C, strain ccr4, active compounds read low 1 | locus YAL026C, strain drs2, active compounds read low 1.01 | locus YAL030W, strain snc1, active compounds read low 0.996 | locus YBL061C, strain skt5, active compounds read low 1.01 | locus YBR009C, strain hhf1, active compounds read low 1.01 | locus YBR021W, strain FUR4, active compounds read low 0.946 | locus YBR023C, strain chs3, active compounds read low 1.02 | locus YBR171W, strain sec66, active compounds read low 1.01 | locus YBR229C, strain ROT2, active compounds read low 1.01 | locus YBR231C, strain swc5, active compounds read low 1.01 | locus YBR279W, strain paf1, active compounds read low 0.999 | locus YCL011C, strain gbp2, active compounds read low 1.01 | locus YCL016C, strain dcc1, active compounds read low 0.999 | locus YCL029C, strain bik1, active compounds read low 1.01 | locus YCL061C, strain MRC1, active compounds read low 1 | locus YCL069W, strain vba3, active compounds read low 1.01 | locus YCR088W, strain abp1, active compounds read low 1.02 | locus YDL005C, strain med2, active compounds read low 1.01 | locus YDL035C, strain GPR1, active compounds read low 1.02 | locus YDL040C, strain nat1, active compounds read low 1.01 | locus YDL074C, strain BRE1, active compounds read low 1.01 | locus YDL101C, strain DUN1, active compounds read low 1.01 | locus YDL134C, strain PPH21, active compounds read low 1 | locus YDL192W, strain arf1, active compounds read low 0.995 | locus YDR001C, strain nth1, active compounds read low 1.01 | locus YDR069C, strain doa4, active compounds read low 0.997 | locus YDR101C, strain arx1, active compounds read low 0.997 | locus YDR137W, strain rgp1, active compounds read low 1.02 | locus YDR150W, strain NUM1, active compounds read low 1 | locus YDR159W, strain sac3, active compounds read low 1 | locus YDR162C, strain NBP2, active compounds read low 1.01 | locus YDR195W, strain ref2 0.971 | locus YDR297W, strain sur2, active compounds read low 1 | locus YDR318W, strain mcm21, active compounds read low 1.01 | locus YDR334W, strain swr1, active compounds read low 1.01 | locus YDR335W, strain msn5, active compounds read low 1 | locus YDR388W, active compounds read low 1.01 | locus YDR392W, strain spt3, active compounds read low 1.03 | locus YDR502C, strain sam2, active compounds read low 0.996 | locus YEL003W, strain gim4, active compounds read low 1 | locus YEL037C, strain rad23, active compounds read low 1 | locus YEL061C, strain CIN8 (second series), active compounds read low 1 | locus YEL061C, strain CIN8, active compounds read low 1.01 | locus YER015W, strain faa2, active compounds read low 1 | locus YER016W, strain bim1, active compounds read low 1 | locus YER110C, active compounds read low 1.01 | locus YER111C, strain swi4, active compounds read low 0.99 | locus YER155C, strain BEM2 (second series), active compounds read low 1.03 | locus YER155C, strain BEM2, active compounds read low 1 | locus YER167W, strain BCK2, active compounds read low 1.01 | locus YFR010W, strain ubp6, active compounds read low 1.01 | locus YGL078C, strain dbp3, active compounds read low 0.999 | locus YGL086W, strain mad1, active compounds read low 1 | locus YGL167C, strain pmr1, active compounds read low 1.01 | locus YGL173C, strain kem1, active compounds read low 1.02 | locus YGL227W, strain vid30, active compounds read low 1.01 | locus YGL240W, strain doc1, active compounds read low 1.01 | locus YGL248W, strain PDE1, active compounds read low 1.01 | locus YGL253W, strain hxk2, active compounds read low 1.02 | locus YGR078C, strain PAC10, active compounds read low 1.01 | locus YGR135W, strain pre9, active compounds read low 0.996 | locus YGR229C, strain SMI1, active compounds read low 0.971 | locus YGR252W, strain gcn5, active compounds read low 0.985 | locus YHR013C, strain ard1, active compounds read low 0.997 | locus YHR027C, strain rpn1, active compounds read low 0.997 | locus YHR030C, strain SLT2, active compounds read low 1.01 and 0.994 | locus YHR079C, strain IRE1 (second series), active compounds read low 1 | locus YHR079C, strain IRE1, active compounds read low 0.985 | locus YHR094C, strain hxt1, active compounds read low 1 | locus YHR129C, strain ARP1, active compounds read low 1.03 | locus YHR142W, strain chs7, active compounds read low 1 | locus YHR200W, strain rpn10, active compounds read low 0.997 | locus YIL066C, strain RNR3, active compounds read low 1.02 | locus YIL073C, strain SPO22, active compounds read low 0.993 | locus YIL125W, strain kgd1, active compounds read low 1.01 | locus YIR030C, strain dcg1, active compounds read low 1.02 | locus YJL092W, strain hpr5, active compounds read low 1 | locus YJL095W, strain BCK1 (second series), active compounds read low 1.01 | locus YJL095W, strain BCK1, active compounds read low 1.02 and 1.01 | locus YJL115W, strain asf1, active compounds read low 1.01 | locus YJL129C, strain trk1, active compounds read low 1.02 | locus YJL134W, strain LCB3, active compounds read low 1.01 | locus YJL154C, strain vps35, active compounds read low 1.01 | locus YJL164C, strain tpk1, active compounds read low 1.01 | locus YJL166W, strain qcr8, active compounds read low 1.01 | locus YJL168C, strain set2, active compounds read low 0.999 | locus YJL187C, strain SWE1 (second series), active compounds read low 1.01 | locus YJR043C, strain POL32, active compounds read low 1 | locus YJR066W, strain TOR1, active compounds read low 0.976 | locus YJR075W, strain HOC1, active compounds read low 1.01
